We go through nine compounds from PubChem BioAssay (NCI).

Molecules are shown by their SMILES. Compounds without any hit were thinned out: in the full panel of roughly 83,000, 20% have a hit.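 Growth was measured after 48 h exposure to one concentration of compound in 96-well plates. Values under 10 count as active.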 Values without a mark were called inactive. Activity calls are given as the source filed them.

Among the test systems are SR leukemia; RPMI-8226 leukemia; OVCAR-8 ovarian; OVCAR-5 ovarian; OVCAR-4 ovarian; SK-OV-3 ovarian; IGROV1 ovarian; OVCAR-3 ovarian; HS 578T breast; NCI/ADR-RES ovarian; T-47D breast; BT-549 breast; MDA-MB-435 melanoma; SW-620 colon; MCF7 breast; HCT-116 colon; HCC-2998 colon; KM12 colon.
Common to all, as to assay: NCI-60 one-dose screen, 48 h (100 = growth as untreated, 0 = no growth, -100 = all killed)
Conditions in all cases: 10 µM unless noted

Take `O=C(Cn1c(C(=O)c2ccccc2)nc2ccccc21)c1ccc(F)cc1`: the growth with SR leukemia was 25.4%; in the assay on RPMI-8226 leukemia it was 28.7%; in the assay on OVCAR-8 ovarian it was 79.7%; in the assay on OVCAR-5 ovarian, 84.2%; in the assay with OVCAR-4 ovarian it was 58.4%; with SK-OV-3 ovarian it was 110%. Besides, the growth in the assay on IGROV1 ovarian was 41.1%; in the assay with OVCAR-3 ovarian it was 67.2%; in the assay on HS 578T breast, 56.2%; with NCI/ADR-RES ovarian, 16.1%; in the assay on T-47D breast it was 58.7%; with BT-549 breast it was 60.2%. Further, the growth in the assay with MDA-MB-435 melanoma was -32% (active); in the assay on SW-620 colon it was 22.9%; in the assay on MCF7 breast, 36.4%; in the assay on HCT-116 colon, 39.2%; in the assay with HCC-2998 colon, 50.1%; in the assay on KM12 colon it was 43.9%.
As for `Nc1n[nH]c2cccc(C#Cc3cccc(C(=O)Nc4cc(CN5CCOCC5)cc(C(F)(F)F)c4)c3)c12`, the growth in the assay on SR leukemia was 35.6%; with RPMI-8226 leukemia it was 12.9%; in the assay on OVCAR-8 ovarian, 28.9%; in the assay with OVCAR-5 ovarian it was 34.3%; in the assay with OVCAR-4 ovarian, 33.1%; in the assay with SK-OV-3 ovarian, 82.9%. The growth was 7.98% (active) in the assay on IGROV1 ovarian; 46.7% in the assay with OVCAR-3 ovarian; 10.2% with HS 578T breast; 42.1% in the assay with NCI/ADR-RES ovarian; 37.1% with T-47D breast; 57.9% in the assay with BT-549 breast. The growth in the assay on MDA-MB-435 melanoma is 23.4%; in the assay with SW-620 colon, 30.9%; in the assay on MCF7 breast, 44.2%; in the assay with HCT-116 colon it was 14.1%; with HCC-2998 colon, 45%; in the assay with KM12 colon, 13.1%.
For the compound `Cc1cc2nc3c4cc([N+](=O)[O-])ccc4n(CCN(C)C)c3nc2cc1C`, the growth was -16.7% (active) with SR leukemia; -36.4% (active) in the assay with RPMI-8226 leukemia; 8.77% (active) with OVCAR-8 ovarian; -8.87% (active) in the assay on OVCAR-5 ovarian; 9.25% (active) in the assay on OVCAR-4 ovarian; 8.97% (active) in the assay with SK-OV-3 ovarian. Also, the growth with IGROV1 ovarian is -33.6% (active); in the assay with OVCAR-3 ovarian it was -8.29% (active); with HS 578T breast, 20.7%; in the assay on NCI/ADR-RES ovarian, -13.4% (active); in the assay with T-47D breast, 10.6%; with BT-549 breast it was 31.7%. For the same compound, the growth in the assay with MDA-MB-435 melanoma is -32.2% (active); in the assay with SW-620 colon it was -5.68% (active); in the assay on MCF7 breast, 4.74% (active); in the assay with HCT-116 colon it was 2.59% (active); with HCC-2998 colon it was -37.2% (active); with KM12 colon, 5.62% (active).
For `NC(=O)Nc1ccc(-n2cnc3cc(-c4ccc(O)cc4)ccc32)cc1`, the growth in the assay with SR leukemia was 88.1%; in the assay on RPMI-8226 leukemia it was 91.5%; in the assay on OVCAR-8 ovarian, 97.4%; with OVCAR-5 ovarian, 97.5%; in the assay with OVCAR-4 ovarian, 89%; with SK-OV-3 ovarian, 137%. The growth with IGROV1 ovarian is 108%; in the assay with OVCAR-3 ovarian, 108%; in the assay on HS 578T breast, 109%; with NCI/ADR-RES ovarian, 103%; in the assay with T-47D breast, 59.7%; with BT-549 breast it was 88.2%. Also, the growth in the assay with MDA-MB-435 melanoma was 96.8%; in the assay on SW-620 colon, 114%; in the assay with MCF7 breast it was 93.7%; in the assay on HCT-116 colon, 91.8%; in the assay on HCC-2998 colon it was 110%; in the assay on KM12 colon, 21.8%.
Turning to `COc1cc2c(c(O)c1Br)C(=O)c1c(O)cc(C[C@H](C)O)cc1[C@H]2[C@H]1c2cc(C[C@H](C)O)cc(O)c2C(=O)c2c1cc(OC)c(Br)c2O`, the growth was -5.41% (active) with SR leukemia; 9.04% (active) in the assay with RPMI-8226 leukemia; 10.4% in the assay with OVCAR-8 ovarian; 0.764% (active) with OVCAR-5 ovarian; 11.5% in the assay with OVCAR-4 ovarian; 8.82% (active) with SK-OV-3 ovarian. Also, the growth is 2.65% (active) with IGROV1 ovarian; -27.4% (active) with OVCAR-3 ovarian; 9.13% (active) in the assay with HS 578T breast; 56.3% in the assay on NCI/ADR-RES ovarian; 8.03% (active) in the assay on T-47D breast; 17.3% with BT-549 breast. Further, the growth is 9.24% (active) in the assay on MDA-MB-435 melanoma; 18.2% in the assay with SW-620 colon; 8.05% (active) in the assay on MCF7 breast; 10.1% in the assay with HCT-116 colon; 26% in the assay on HCC-2998 colon; 9.13% (active) in the assay on KM12 colon.
For the compound `O=S(=O)(NCCCNc1nccc(-c2c(-c3cccc(F)c3)nc3sccn23)n1)c1cccc2ccccc12`, the growth in the assay on SR leukemia is 62%; with RPMI-8226 leukemia it was 44.9%; in the assay with OVCAR-8 ovarian, 38.5%; in the assay on OVCAR-5 ovarian, 80.9%; in the assay with OVCAR-4 ovarian, 40.2%; in the assay on SK-OV-3 ovarian, 65.8%. Also, the growth was 22.3% in the assay with IGROV1 ovarian; 68.7% in the assay on OVCAR-3 ovarian; 55.9% in the assay with HS 578T breast; 47.1% with NCI/ADR-RES ovarian; 18.4% in the assay with T-47D breast; 65% in the assay with BT-549 breast. The growth in the assay on MDA-MB-435 melanoma is 22.6%; with SW-620 colon, 42.1%; with MCF7 breast, 37.4%; in the assay with HCT-116 colon, 32.4%; in the assay with HCC-2998 colon it was 16.3%; in the assay on KM12 colon, 26%.
For `COc1ccc(Cc2cnc(NC(=O)c3ccc4c(c3)OCCO4)s2)cc1`, the growth in the assay with SR leukemia was 3.32% (active); with RPMI-8226 leukemia, 15.8%; in the assay on OVCAR-8 ovarian, 16.9%; in the assay on OVCAR-5 ovarian, 26.1%; with OVCAR-4 ovarian, 41.2%; in the assay on SK-OV-3 ovarian it was 33.4%. Also, the growth is 20.2% in the assay with IGROV1 ovarian; 6.58% (active) in the assay with OVCAR-3 ovarian; 31.7% in the assay on HS 578T breast; -1.17% (active) in the assay with NCI/ADR-RES ovarian; 42.8% in the assay on T-47D breast; 43.6% with BT-549 breast. Moreover, the growth in the assay with MDA-MB-435 melanoma was 4.11% (active); in the assay with SW-620 colon it was 31.4%; in the assay with MCF7 breast it was 9.58% (active); in the assay with HCT-116 colon it was 7.75% (active); in the assay on HCC-2998 colon, 18.8%; in the assay on KM12 colon, 10.3%.
`O=C1c2ccc3c4c(ccc(c24)C(=O)N1CCCNCc1ccccc1F)C(=O)N(CCCNCc1ccccc1F)C3=O`: the growth with SR leukemia is -37.8% (active); in the assay on RPMI-8226 leukemia it was -32.2% (active); in the assay with OVCAR-8 ovarian, -17.4% (active); with OVCAR-5 ovarian it was -23% (active); in the assay with OVCAR-4 ovarian it was -98.4% (active); in the assay on SK-OV-3 ovarian, -21.8% (active). The growth with IGROV1 ovarian is -57.7% (active); with OVCAR-3 ovarian, -63% (active); in the assay on HS 578T breast, -23.7% (active); in the assay with NCI/ADR-RES ovarian, -18.4% (active); in the assay with T-47D breast, -27.9% (active); in the assay on BT-549 breast, -85.4% (active). For the same compound, the growth in the assay on MDA-MB-435 melanoma is -74.3% (active); with SW-620 colon, -73.3% (active); in the assay with MCF7 breast, -80.5% (active); in the assay on HCT-116 colon it was -37.7% (active); in the assay on HCC-2998 colon it was -93.1% (active); with KM12 colon it was -76.1% (active).
Regarding `COc1ccc(-c2nc3sccn3c2/C=C/C(=O)c2ccc3c(c2)OCO3)cc1`, the growth in the assay with SR leukemia was 41.4%; with RPMI-8226 leukemia it was 10.5%; in the assay on OVCAR-8 ovarian it was 80.9%; in the assay with OVCAR-5 ovarian it was 108%; in the assay with OVCAR-4 ovarian, 46.1%; in the assay with SK-OV-3 ovarian, 170%. Also, the growth is 85.1% in the assay with IGROV1 ovarian; 84.8% in the assay with OVCAR-3 ovarian; 96.9% in the assay on HS 578T breast; 75.7% with NCI/ADR-RES ovarian; 83.9% in the assay on T-47D breast; 81.8% with BT-549 breast. In addition, the growth with MDA-MB-435 melanoma was 57.6%; with SW-620 colon it was 56%; in the assay on MCF7 breast it was -7.62% (active); in the assay on HCT-116 colon, 58.4%; in the assay on HCC-2998 colon, 95.5%; in the assay with KM12 colon it was 54.2%.
